About 2,000 (36%) of roughly 5,500 compounds were called active. Roughly 18% stayed inconclusive and do not appear here. No stated cut-off is given here; in the data, active means normalized growth mostly below about 0.91 (no sharp cut-off); inconclusive means no clear call, values can overlap the other calls; inactive means mostly above about 0.92. The list shows a part of the results.
Test: chemical genetic growth profiling, strain panel (AID 1159580);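 further: tested at 20 µM; growth read once vehicle control cultures reached saturation at 30 °C; 1 = growth at the plate median or of vehicle wells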
Conditions: growth OD

Measured: normalized growth

C=C[C@](C)(O)CCC=C(C)C
inactive: S. cerevisiae deletion strains, locus YBR021W, strain FUR4, stronger effect = lower value 1.01 | S. cerevisiae deletion strains, locus YBR229C, strain ROT2, stronger effect = lower value 1 | S. cerevisiae deletion strains, locus YCL029C, strain bik1, stronger effect = lower value 1.02 | S. cerevisiae deletion strains, locus YDL035C, strain GPR1, stronger effect = lower value 1.04 | S. cerevisiae deletion strains, locus YDL074C, strain BRE1, stronger effect = lower value 1.06 | S. cerevisiae deletion strains, locus YDL101C, strain DUN1, stronger effect = lower value 1.01 | S. cerevisiae deletion strains, locus YDL134C, strain PPH21, stronger effect = lower value 1 | S. cerevisiae deletion strains, locus YDL185W, strain tfp1, stronger effect = lower value 1.02 | S. cerevisiae deletion strains, locus YDL192W, strain arf1, stronger effect = lower value 1.01 | S. cerevisiae deletion strains, locus YDR101C, strain arx1, stronger effect = lower value 1.04 | S. cerevisiae deletion strains, locus YDR162C, strain NBP2, stronger effect = lower value 1 | S. cerevisiae deletion strains, locus YDR318W, strain mcm21, stronger effect = lower value 0.986 | S. cerevisiae deletion strains, locus YDR388W, stronger effect = lower value 1.01 | S. cerevisiae deletion strains, locus YDR502C, strain sam2, stronger effect = lower value 0.999 | S. cerevisiae deletion strains, locus YEL061C, strain CIN8, stronger effect = lower value 1 | S. cerevisiae deletion strains, locus YER110C, stronger effect = lower value 1.01 | S. cerevisiae deletion strains, locus YER155C, strain BEM2, stronger effect = lower value 1.01 | S. cerevisiae deletion strains, locus YER167W, strain BCK2, stronger effect = lower value 1.01 | S. cerevisiae deletion strains, locus YGL078C, strain dbp3, stronger effect = lower value 1.02 | S. cerevisiae deletion strains, locus YGL086W, strain mad1, stronger effect = lower value 1.05 | S. cerevisiae deletion strains, locus YGL248W, strain PDE1, stronger effect = lower value 0.995 | S. cerevisiae deletion strains, locus YGR135W, strain pre9, stronger effect = lower value 1.01 | S. cerevisiae deletion strains, locus YGR252W, strain gcn5, stronger effect = lower value 0.977 | S. cerevisiae deletion strains, locus YHR030C, strain SLT2, stronger effect = lower value 1.01 | S. cerevisiae deletion strains, locus YHR079C, strain IRE1 (second series), stronger effect = lower value 1.01 | S. cerevisiae deletion strains, locus YHR094C, strain hxt1, stronger effect = lower value 1.01 | S. cerevisiae deletion strains, locus YHR129C, strain ARP1, stronger effect = lower value 1.02 | S. cerevisiae deletion strains, locus YHR200W, strain rpn10, stronger effect = lower value 1.01 | S. cerevisiae deletion strains, locus YIL066C, strain RNR3, stronger effect = lower value 1.01 | S. cerevisiae deletion strains, locus YIL073C, strain SPO22, stronger effect = lower value 1.03 | S. cerevisiae deletion strains, locus YIL125W, strain kgd1, stronger effect = lower value 1.02 | S. cerevisiae deletion strains, locus YIR030C, strain dcg1, stronger effect = lower value 0.998 | S. cerevisiae deletion strains, locus YJL095W, strain BCK1, stronger effect = lower value 0.988 | S. cerevisiae deletion strains, locus YJL134W, strain LCB3, stronger effect = lower value 0.999 | S. cerevisiae deletion strains, locus YJL168C, strain set2, stronger effect = lower value 1.01 | S. cerevisiae deletion strains, locus YJL187C, strain SWE1 (second series), stronger effect = lower value 1 | S. cerevisiae deletion strains, locus YJR043C, strain POL32, stronger effect = lower value 1.04 | S. cerevisiae deletion strains, locus YJR075W, strain HOC1, stronger effect = lower value 1 | S. cerevisiae deletion strains, locus YKL009W, strain mrt4, stronger effect = lower value 1.05 | S. cerevisiae deletion strains, locus YKL068W, stronger effect = lower value 1 | S. cerevisiae deletion strains, locus YKL085W, strain MDH1 (second series), stronger effect = lower value 0.995 | S. cerevisiae deletion strains, locus YKL085W, strain MDH1, stronger effect = lower value 0.995 | S. cerevisiae deletion strains, locus YKL190W, strain CNB1, stronger effect = lower value 1 | S. cerevisiae deletion strains, locus YKR001C, strain vps1, stronger effect = lower value 1.06 | S. cerevisiae deletion strains, locus YLR039C, strain RIC1, stronger effect = lower value 1.03 | S. cerevisiae deletion strains, locus YLR058C, strain SHM2, stronger effect = lower value 0.997 | S. cerevisiae deletion strains, locus YLR102C, strain apc9, stronger effect = lower value 1.01 | S. cerevisiae deletion strains, locus YLR262C, strain YPT6, stronger effect = lower value 1.01 | S. cerevisiae deletion strains, locus YLR268W, strain sec22, stronger effect = lower value 1.06 | S. cerevisiae deletion strains, locus YLR330W, strain CHS5, stronger effect = lower value 1.02 | S. cerevisiae deletion strains, locus YLR342W, strain FKS1 (second series), stronger effect = lower value 1.05 | S. cerevisiae deletion strains, locus YLR371W, strain rom2, stronger effect = lower value 1.02 | S. cerevisiae deletion strains, locus YLR418C, strain cdc73, stronger effect = lower value 0.984 | S. cerevisiae deletion strains, locus YML016C, strain PPZ1, stronger effect = lower value 1.01 | S. cerevisiae deletion strains, locus YML032C, strain rad52, stronger effect = lower value 0.973 | S. cerevisiae deletion strains, locus YML124C, strain tub3, stronger effect = lower value 0.999 | S. cerevisiae deletion strains, locus YMR078C, strain ctf18, stronger effect = lower value 1.01 | S. cerevisiae deletion strains, locus YMR223W, strain ubp8, stronger effect = lower value 0.994 | S. cerevisiae deletion strains, locus YMR307W, strain GAS1, stronger effect = lower value 1.03 | S. cerevisiae deletion strains, locus YNL067W, strain RPL9B, stronger effect = lower value 1.01 | S. cerevisiae deletion strains, locus YNL233W, strain BNI4, stronger effect = lower value 1 | S. cerevisiae deletion strains, locus YNL250W, strain rad50, stronger effect = lower value 1.02 | S. cerevisiae deletion strains, locus YNL271C, strain bni1, stronger effect = lower value 1.01 | S. cerevisiae deletion strains, locus YNL298W, strain CLA4, stronger effect = lower value 1.02 | S. cerevisiae deletion strains, locus YNL307C, strain MCK1, stronger effect = lower value 1.03 | S. cerevisiae deletion strains, locus YNL322C, strain KRE1, stronger effect = lower value 1 | S. cerevisiae deletion strains, locus YNR052C, strain pop2, stronger effect = lower value 0.997 | S. cerevisiae deletion strains, locus YOL006C, strain TOP1, stronger effect = lower value 1.1 | S. cerevisiae deletion strains, locus YOL012C, strain htz1 1.44 | S. cerevisiae deletion strains, locus YOL147C, strain pex11, stronger effect = lower value 1 | S. cerevisiae deletion strains, locus YOR061W, strain CKA2, stronger effect = lower value 1 | S. cerevisiae deletion strains, locus YOR069W, strain VPS5, stronger effect = lower value 1.01 | S. cerevisiae deletion strains, locus YOR136W, strain idh2, stronger effect = lower value 1.01 | S. cerevisiae deletion strains, locus YOR144C, strain elg1, stronger effect = lower value 1.01 | S. cerevisiae deletion strains, locus YOR184W, strain ser1, stronger effect = lower value 1.05 | S. cerevisiae deletion strains, locus YOR316C, strain cot1, stronger effect = lower value 1.01 | S. cerevisiae deletion strains, locus YPL241C, strain CIN2, stronger effect = lower value 0.998 | S. cerevisiae deletion strains, locus YPR119W, strain clb2, stronger effect = lower value 1 | S. cerevisiae deletion strains, locus YPR141C, strain kar3, stronger effect = lower value 1 | S. cerevisiae deletion strains, locus YPR163C, strain tif3, stronger effect = lower value 1 | S. cerevisiae deletion strains, locus YPR167C, strain met16, stronger effect = lower value 0.999 | S. cerevisiae deletion strains, strain wtn01, stronger effect = lower value 1.07 | S. cerevisiae strains, strain wild type, stronger effect = lower value 1.01
